Values joined by “and” are separate entries in the source; they are usually repeats but may differ in a detail not shown here. Identical values can stand only once. The whole screen tested about 16,000 compounds, of which about 5,700 (36%) were called active. Inconclusive results (about 24%) are left out. The list shows a part of the results. A number with no mark means an inactive call. The call rests on the fitted dose curve; in most records, active means well fitted curve in the direction sought with a large enough effect; inconclusive means small, poorly fitted or top-dose-only effect, or effect the other way; inactive means no such curve, though single readings can be large or run the other way.
On the % scale 0 is the no-effect control and ±100 the full control effect.

The target in the experiment is Cytochrome P450 1A2 (Homo sapiens) (UniProt P05177). Kind of experiment: Cytochrome panel assay with activity outcomes. To be noted: recombinant CYP, pro-luciferin dealkylation, luminescence, p450-cyp1a2; series mostly up to 57.1 µM; activity, negative = inhibition: at the top concentration.
Sequence of Cytochrome P450 1A2 (Homo sapiens) (P05177 whole entry, looked up): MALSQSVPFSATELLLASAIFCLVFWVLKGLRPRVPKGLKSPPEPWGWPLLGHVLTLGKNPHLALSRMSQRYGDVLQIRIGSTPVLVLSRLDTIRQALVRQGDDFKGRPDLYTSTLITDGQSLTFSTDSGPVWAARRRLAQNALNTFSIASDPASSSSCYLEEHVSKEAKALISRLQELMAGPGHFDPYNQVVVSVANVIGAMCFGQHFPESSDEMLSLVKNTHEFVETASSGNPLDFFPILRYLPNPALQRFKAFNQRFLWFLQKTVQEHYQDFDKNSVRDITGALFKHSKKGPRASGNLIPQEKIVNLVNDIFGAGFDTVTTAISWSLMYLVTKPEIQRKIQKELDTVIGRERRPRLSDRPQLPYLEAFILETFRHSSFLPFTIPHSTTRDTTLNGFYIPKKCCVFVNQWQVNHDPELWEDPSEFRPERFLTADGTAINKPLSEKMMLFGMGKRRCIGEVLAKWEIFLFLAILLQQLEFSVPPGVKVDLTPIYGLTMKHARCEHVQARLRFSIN
`CCOC(=O)N1CCN(C(=O)CN(C)S(=O)(=O)c2ccc3c(c2)C(C)(C)C(=O)N3C)CC1`: the “activity, negative = inhibition” value was -10.3%.
The same measure, in the same setting: the same measure for `CCCC12CN3CC(CCC)(CN(C1)C3C(O)C(O)C(O)CO)C2=O` (stereo unspecified): 1.15%.
As a reminder, the AC50 is the concentration at which the activity in the assay is half-maximal. As to `O=C(c1ccco1)N1CCC2(CC1)CCN(c1ccc(-c3ccccc3)cc1)CC2`, the “activity, negative = inhibition” value was -28.9%.
Regarding `CO[C@@H]1COC(=O)CC=C[C@@H](C)[C@@H]2C=C[C@H](O)[C@@H](COC(=O)[C@H](C)NC(=O)CC=C[C@H]1C)O2`, the “activity, negative = inhibition” value is -7.89% [at 11.4 µM].
Take `c1ccc(CNc2ncncc2-c2ccoc2)cc1`: the half-maximal activity concentration (AC50) is 5.01 µM (active).
As to `CCn1c(=O)c2c(nc3n2CCS3)n(C)c1=O`, the “activity, negative = inhibition” value was -29%.
Take `CC(=O)Nc1ccc2c(c1)OCCO2`: the AC50 is 10 µM (active).
`O=C(NCc1ccccc1Cl)C1CCN(S(=O)(=O)N2CCC3(CC2)OCCO3)CC1`: the “activity, negative = inhibition” value is -0.431%.
On the same count and under the same terms, the same measure for `CCCCn1nc2cc(C(=O)NCC3CC3)ccc2c1OCC`: -28.4%.
Turning to `O=C(c1ccco1)N(CCC(c1ccccc1)c1ccco1)Cc1ccco1` (stereo unspecified), the AC50 was 14.1 µM (active).
Same read-out and setting: then `CCn1c(-c2nonc2NC(=O)c2ccccc2)nc2ccccc21`, with 0.891 µM (active).
Turning to `Cn1c(=O)n(C)c2cc([N+](=O)[O-])c(N3CCN(C(=O)c4ccccc4Cl)CC3)cc21`, the “activity, negative = inhibition” value is 6.96%.
As to `CC(C)C(=O)Nc1ccc(C(=O)NNC(=O)CCCOc2ccc(Cl)cc2Cl)cc1`, the “activity, negative = inhibition” value is -24%.
On to `CNC(=S)NNC(=O)COc1ccccc1C`, for which the AC50 was 15.8 µM (active).
Still for that read-out and setting: the same measure for `C/C(=N\O)c1ccc2[nH]ccc2c1`: 4.47 µM (active).
As to `CN(C)C(=O)c1ccc(-c2ccc3ncnc(N4CCNCC4)c3c2)cc1`, the “activity, negative = inhibition” value is -13.6%.
For `CN(Cc1ccco1)c1ccnc(-c2ccccc2C(F)(F)F)n1`, the AC50 was 2.51 µM (active).
Same read-out and setting: then `COc1ccc2c(c1[N+](=O)[O-])CCC/C2=N/OC(=O)c1cccc2ccccc12`, with 0.794 µM (active).
Same read-out and setting: then `CC(C)(C)c1cc2cccnc2n1Cc1ccccc1`, with 14.1 µM (active).
`Cc1ccc(CS(=O)(=O)CCC(=O)NCc2ccccn2)cc1`: the “activity, negative = inhibition” value was -11%.
For `Cc1ccc(OCCOCCn2ccnc2)c(Br)c1`, the AC50 is 0.282 µM (active).
Take `Cc1ccc(NC(=O)c2cccc(N(C)C)c2)cc1NC(=O)c1ccc(O)cc1`: the AC50 was 1.26 µM (active).
On the same count and under the same terms, then `Cc1cc(C(=O)OC2CCOC2=O)c2ccccc2n1` (stereo unspecified), with 2.82 µM (active).
`O=C(c1ccc(Cl)c(Cl)c1)c1cc(-c2ccccn2)c(N2CCOCC2)s1`: the AC50 is 11.2 µM (active).
On the same count and under the same terms, then `CCOc1ccc(C(F)(F)F)cc1NC(C)=O`, with 0.1 µM (active); and `N#CCCn1c(=O)c(-c2ccccc2)nc2cnc(Oc3cccc(Cl)c3)nc21`, with 2.51 µM (active).
`CNc1ccnc(-c2ccccc2OC)n1`: the AC50 was 5.01 µM (active).
On to `C/C(CCN1CCCCc2nc(C)c(C)cc21)=N\OC[C@@H](O)COCc1ccco1`, for which the activity, negative = inhibition was -9.9% [at 11.4 µM].
The same measure, in the same setting: then `Cc1cc(Cl)ccc1NC(=O)CN1CCC(C(O)(c2ccccc2)c2ccccc2)CC1`, with -9.89%.
Take `O=C(CCCN1C(=O)C2C3C=CC(C3)C2C1=O)N1CCN(c2ccccc2)CC1` (stereo unspecified): the “activity, negative = inhibition” value was -21.3%.
Same read-out and setting: the same measure for `Fc1cccc(NC(=S)NCCCN2CCOCC2)c1`: -12.7%.
In the case of `Cc1ccc(NC(=S)N2CCN(C3CCCCC3)CC2)cc1`, the “activity, negative = inhibition” value is -15.9%.
Turning to `C[C@@H]1/C=C\CC(=O)OC[C@H](C)C(=O)N[C@@H](Cc2ccccc2)C(=O)OC1`, the activity, negative = inhibition was -0.511% [at 11.4 µM].
Regarding `CCOc1ccc(-n2c(SCC(=O)Nc3ccc4c(c3)OCCO4)nc3c(c2=O)SCC3)cc1`, the “activity, negative = inhibition” value is -12.3%.
As to `O=C(O)CSc1nnc2c3ccccc3c3ccccc3c2n1`, the AC50 is 0.0794 µM (active).
Consider `N[C@@H](CSCc1ccccc1)C(=O)O`, for which the activity, negative = inhibition is -9.6% [at 11.4 µM].
Turning to `CN(C)c1ccc(-c2nccc(NCc3ccccc3)n2)cc1`, the AC50 was 1.26 µM (active).
For `c1cncc(CNc2ncncc2-c2cccnc2)c1`, the concentration at half-maximal activity (AC50) was 5.01 µM (active).
As to `O=C(NNc1nc2ccccc2s1)C1CC1`, the AC50 is 20 µM (active).
For the molecule `COCCn1c(=O)c(-c2ccccc2)nc2cncnc21`, the AC50 was 0.794 µM (active).
For `CCCNC(=O)CSc1nc(-c2cccs2)cc(C(F)(F)F)n1`, the AC50 is 2.51 µM (active).
Take `O=C(NCCNc1ccc([N+](=O)[O-])cc1)c1ccccc1Br`: the “activity, negative = inhibition” value is -27.5%.
In the case of `C[C@@H](c1ccccc1)N1C(=O)[C@@H]2[C@H]3C(=CC[C@H]2C1=O)C(=O)[C@H]1O[C@H]1[C@H]3O`, the activity, negative = inhibition was -2.35% [at 11.4 µM].
As for `O=c1c2ccccc2nc2n1CCC2`, the AC50 is 6.31 µM (active).
The same measure, in the same setting: the same measure for `CCNc1ncc2nc(C)c(=O)n(C3CC3)c2n1`: 5.01 µM (active).
As for `O=C(O)C1CCN(c2c([N+](=O)[O-])cc(C(F)(F)F)cc2[N+](=O)[O-])CC1`, the “activity, negative = inhibition” value is -12.7%.
Still for that read-out and setting: then `CS(=O)(=O)N1CCC2(CCCN(C(=O)Nc3cccc(C#N)c3)C2)CC1`, with 4.7%; and `Cc1cc(C2C(C#N)=C(N)OC3=C2C(=O)CC(C)(C)C3)c(C)s1` (stereo unspecified), with -13%.
Consider `CCCCCCCCCCCCCCCC(=O)NC[C@@H](COP(=O)([O-])OCC[N+](C)(C)C)OCC`, for which the “activity, negative = inhibition” value was -4.69%.
Turning to `CCCCN1C2=NCCCN2c2ccccc21`, the AC50 was 25.1 µM (active).
As to `CC/C=C\CC[C@H](OC(=O)c1ccc(Br)cc1)C1=CCCCC1=O`, the “activity, negative = inhibition” value is 1.86% [at 11.4 µM].
In the case of `CCOC(=O)CCCc1c[nH]c2ccccc12`, the AC50 is 2.51 µM (active).
Same read-out and setting: the same measure for `N#Cc1c(-c2ccccc2)nc2n(c1=O)CCS2`: 3.16 µM (active).
Turning to `COc1ncc2ncc(=O)n(Cc3cccs3)c2n1`, the AC50 was 10 µM (active).
Consider `CC(=O)/C=C/c1ccc2ccccc2n1`, for which the AC50 was 2.51 µM (active).
Take `Cc1ccc2[nH]c3nc(CCCn4ccnc4-c4ccccc4)nnc3c2c1`: the activity, negative = inhibition was -11.9% [at 11.4 µM].
Same read-out and setting: then `NC(N)=N/N=C\c1ccc(O)c(C(=O)O)c1`, with -11.9% [at 2.29 µM].
The same measure, in the same setting: then `COc1ccc(-c2cc3ccccc3n2CC(O)CNCCO)cc1` (stereo unspecified), with -21.9%; and `COCC(=O)N1CCC[C@@]2(CCN(c3ncccn3)C2)C1`, with -10.7%; and `CCOC(=O)c1ccc(S(=O)(=O)N2CCN(C)CC2)cc1`, with -6.34%.
Regarding `COc1ccc(C(C(=O)NC2CCCC2)N(Cc2ccc(F)cc2)C(=O)c2ccn[nH]2)cc1OC` (stereo unspecified), the “activity, negative = inhibition” value was -9.89%.
As to `Cc1ccc(CC(=O)N2CCN(c3cccc(C(F)(F)F)c3)CC2)cc1`, the concentration at half-maximal activity (AC50) is 31.6 µM (active).
Consider `CN(C)c1ncc2nc(-c3ccccc3)c(=O)n(C3CC3)c2n1`, for which the AC50 is 2.51 µM (active).
The same measure, in the same setting: the same measure for `COC(=O)c1nn(-c2ccccc2)c(=O)cc1Oc1ccccc1`: 20 µM (active).
`Nc1ccc(S(=O)(=O)Nc2nccs2)cc1`: the “activity, negative = inhibition” value was -1.59% [at 25.6 µM].
Take `CC1=NNC(=O)C1CCC(=O)N/N=C\c1ccccc1[N+](=O)[O-]` (stereo unspecified): the “activity, negative = inhibition” value was -21.8%.
Turning to `COc1cc(/C=C\C(=O)N2CCC=CC2=O)cc(OC)c1OC`, the AC50 is 0.2 µM (active).
Regarding `CCCCN1CCC(CCC(=O)c2cc(Cl)c(N)cc2OC)CC1`, the “activity, negative = inhibition” value is -39%.
For `Cc1ccccc1C(=O)Nc1cccc(NC(=S)NC(=O)c2cccs2)c1`, the AC50 was 3.16 µM (active).
The same measure, in the same setting: then `COc1cccc(/C=N/NC(=O)CO/N=C(\C)c2cccs2)c1OC`, with 1.41 µM (active).
With `COCCn1c(=O)c(-c2cccc(Cl)c2)nc2cncnc21`, the AC50 was 0.631 µM (active).
The same measure, in the same setting: then `Cc1ccccc1-c1ccc2ncnc(-n3ccnc3)c2c1`, with 0.794 µM (active).
Take `CC(=O)OC[C@H]1O[C@@H](O/N=C(\C)CCC(=O)OC[C@@H]2O[C@H](C#Cc3ccccc3)C=C[C@@H]2Oc2ccc(C)cc2)[C@H](OC(C)=O)[C@@H](OC(C)=O)[C@H]1OC(C)=O`: the activity, negative = inhibition is -5.25% [at 11.4 µM].
In the case of `CCCc1nnc(SCC(=O)N2CCCCC2C)n1CC1CCCO1` (stereo unspecified), the “activity, negative = inhibition” value is 17.6%.
Same read-out and setting: then `Cc1cc2c(nc1C)CCCN2CC(O)CN1CCCc2nc(C)c(C)cc21`, with -4.54% [at 11.4 µM].
With `COc1cnc(-c2ccccn2)nc1Oc1ccc(Cl)c2ccccc12`, the AC50 is 5.62 µM (active).
Turning to `CCOC(=O)C(NC(C)=O)C(OC(C)=O)c1cccc(N(CCO)CCO)c1` (stereo unspecified), the “activity, negative = inhibition” value is -4.35%.
On the same count and under the same terms, the same measure for `Cc1c(Cl)c([N+](=O)[O-])nn1CC(=O)Nc1c(C)n(C)n(-c2ccccc2)c1=O`: -2.44%; for `CC[C@H](C)[C@@H]1O[C@]2(CC[C@@H]1C)C[C@H]1C[C@H](CC=C(C)[C@@H](O[C@H]3C[C@H](OC)[C@H](O[C@H]4C[C@H](OC)[C@H](O)[C@H](C)O4)[C@H](C)O3)[C@@H](C)C=CC=C3CO[C@@H]4[C@@H](O)C(C)=C[C@H](C(=O)O1)[C@@]34O)O2`: -8.74%.
Take `CN(C)CCn1c(CO)nc2c1c(=O)n(C)c(=O)n2C`: the “activity, negative = inhibition” value is -6.02% [at 11.4 µM].
As for `Cc1cnnn1-c1ccc(C(=O)CCl)cc1`, the half-maximal activity concentration (AC50) is 2.82 µM (active).
On the same count and under the same terms, the same measure for `Cn1c(-c2sccc2OCc2ccccc2)n[nH]c1=S`: 0.355 µM (active).
As to `O=C(O)[C@@H]1[C@@H](C(=O)Nc2ccccc2)[C@@H]2C=C[C@@H]1O2`, the activity, negative = inhibition was -18.1% [at 2.29 µM].
Regarding `CCNc1ncc2nc(-c3cccs3)c(=O)n(CCC#N)c2n1`, the AC50 is 3.16 µM (active).
Regarding `N#CCSc1nc2cc(C(=O)N3CCCC3)ccc2c(=O)n1Cc1ccccc1`, the concentration at half-maximal activity (AC50) was 15.8 µM (active).
In the case of `O=S(=O)(c1ccccc1)N1CCC2(CCCN(Cc3nccs3)C2)CC1`, the “activity, negative = inhibition” value is 13.2%.
Regarding `C#CCCCO/N=C1/C[C@@H](O)[C@@H](O)[C@@H]2[C@@H]3C(=O)N([C@@H](C)c4ccccc4)C(=O)[C@H]3CC[C@@H]12`, the “activity, negative = inhibition” value was -1.14% [at 11.4 µM].
With `O=C(CCCN1C(=O)c2cccc3cccc(c23)C1=O)N1CCc2ccccc2C1`, the AC50 was 6.31 µM (active).
Take `NS(=O)(=O)c1ccc(NCc2cnc3ccccc3n2)cc1`: the activity, negative = inhibition was -18.2% [at 2.29 µM].
Still for that read-out and setting: the same measure for `Cc1ccc(N2C(=O)CC(c3ccsc3)C3=C2CC(C)(C)CC3=O)cc1` (stereo unspecified): -0.626%.
As for `c1ccc2nc(C3=NCCN3)ccc2c1`, the AC50 was 5.01 µM (active) and 794 nM (active).
As to `COC(=O)c1ccccc1OCC(=O)N1CCN(c2ccc(OC)cc2)CC1`, the “activity, negative = inhibition” value is -17.2%.
With `CCN1CCCC1Cn1cnc2c([nH]c3ccc(C)cc32)c1=O` (stereo unspecified), the AC50 is 15.8 µM (active).
Take `Cc1cccc(Cc2c(C)nc3nc(SCC(=O)NCc4ccco4)nn3c2C)c1`: the “activity, negative = inhibition” value is -0.503%.
Still for that read-out and setting: the same measure for `COc1cccc(Cn2c(=O)c(-c3cc(F)cc(F)c3)nc3cnc(N4CCNCC4)nc32)c1`: -17.6%.
Regarding `CCOC(=O)c1[nH]c2cc(OC)c(OC)cc2c1NC(=O)c1nonc1C`, the half-maximal activity concentration (AC50) is 1 µM (active).
For `Cc1cccc(N(C)S(=O)(=O)c2ccc3[nH]c(=O)c(=O)[nH]c3c2)c1`, the “activity, negative = inhibition” value is -4.96%.
Consider `O=C(CCN1C(=O)c2cccc3cccc(c23)C1=O)N1CCN(Cc2ccc3c(c2)OCO3)CC1`, for which the AC50 result is “inactive”.
The same measure, in the same setting: the same measure for `Cc1c2cnccc2c(C)c2c1c1ccccc1n2CCOC(=O)c1ccccc1`: 0.0794 µM (active).
On to `COc1ccc2[nH]c3c(NCCCN4CCCC4=O)ncnc3c2c1`, for which the AC50 was 11.2 µM (active).
For `Nc1nc(Br)c2c(F)cccc2c1-c1ccc(F)cc1`, the half-maximal activity concentration (AC50) is 1.26 µM (active).

Values taken from PubChem BioAssay AID1851 (National Center for Advancing Translational Sciences (NCATS), 2009).
